A short description of experiment [1]: NCI Yeast Anticancer Drug Screen. Data for the rad50 strain (AID 155).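 Note: 0% = growth of vehicle-only cultures of the same strain.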 The settings on record: S. cerevisiae rad50 strain growth inhibition; at 50.0 µM; active compounds read high. The method in brief:
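Relative growth inhibition (compound vs vehicle) was measured in yeast with a defined repair-gene alteration.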

Experiment [2] is described as follows: NCI Yeast Anticancer Drug Screen. Data for the mec2-1 strain (AID 157). The settings on record: S. cerevisiae mec2-1 strain, at 50.0 µM, active compounds read high. The gist of the method:
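Yeast mec2-1 mutant treated with compound. Readout: growth inhibition vs vehicle controls.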

Experiment [3] in a line: NCI Yeast Anticancer Drug Screen. Data for the sgs1 mgt1 strain (AID 161).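 Note: 0% = growth of cultures given vehicle only.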 The settings on record: S. cerevisiae sgs1 mgt1 strain, at 50.0 µM, active compounds read high. The gist of the method: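 Genetically altered yeast, compound exposure, growth inhibition relative to vehicle.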
A short description of experiment [4]: NCI Yeast Anticancer Drug Screen. Data for the cln2 rad14 strain (AID 165).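 Note: 0% = growth equal to vehicle treated cultures.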 The settings on record: S. cerevisiae cln2 rad14 strain, at 50.0 µM, active compounds read high. The method in brief:
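cln2 rad14 yeast strain; compound exposure; growth inhibition read vs vehicle controls.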

Experiment [5] can be described thus: NCI Yeast Anticancer Drug Screen. Data for the bub3 strain (AID 167). The settings on record: S. cerevisiae bub3 mutant strain, at 50.0 µM, active compounds read high. The gist of the method:
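Screening used yeast with an engineered genetic alteration affecting cell cycle control. Compound-exposed cultures were compared with vehicle cultures, and reduced growth was taken as inhibition.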

Experiment [6] is described as follows: NCI Yeast Anticancer Drug Screen. Data for the mlh1 rad18 strain (AID 175). The settings on record: S. cerevisiae mlh1 rad18 strain growth inhibition; at 50.0 µM; active compounds read high. The method in brief: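 Yeast w/ defined DNA-repair lesions; compound exposure; growth vs vehicle controls → % inhibition.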

Compounds without any hit were thinned out: in the full panel of roughly 79,000, 15% have a hit. Values without a mark were called inactive. Active and inactive are the calls of the source. Cut-off read from the data, not from the text of the source: active = growth inhibition above about 70%; inactive = the rest.

With `c1ccc2cc(N3CCOCC3)ccc2c1`, the growth inhibition was -19.1% in experiment [1]; -27.4% in experiment [2]; -7.3% in experiment [3]; -19.9% in experiment [4]; -22.8% in experiment [5]; 2.3% in experiment [6].

On to `O=C1NC(N2CCCCC2)=N/C1=C\c1ccccc1O`, for which the growth inhibition in experiment [1] was 5%; in experiment [2] it was -25.3%; in experiment [3] it was -2.85%; in experiment [4], 15.1%; in experiment [5] it was 5.5%; in experiment [6] it was 89.7% (active).

For `O=c1c2cc([N+](=O)[O-])ccc2[nH]n1Cc1ccccc1Cl`, the growth inhibition in experiment [1] is -0.1%; in experiment [2] it was 12.3%; in experiment [3] it was -3.8%; in experiment [4] it was 14.9%; in experiment [5], 6.6%; in experiment [6], -4.45%.

As for `CCOC(=O)c1ccc(N=Cc2cccs2)cc1`, the growth inhibition in experiment [1] was -1.9%; in experiment [2] it was 28.4%; in experiment [3], 17.1%; in experiment [4], 9.5%; in experiment [5], 0%; in experiment [6], 17.4%.

On to `COc1ccc(N=NN(C(C)=O)c2ccccc2)cc1`, for which the growth inhibition is 2.85% in experiment [1]; 10.2% in experiment [2]; 35.5% in experiment [3]; -5.75% in experiment [4]; -1% in experiment [5]; 19.1% in experiment [6].

With `CCOC(=O)NC(=S)C1=C(N2CCOCC2)CCC1`, the growth inhibition is -16.1% in experiment [1]; -34.4% in experiment [2]; 1.95% in experiment [3]; 7.25% in experiment [4]; -28.4% in experiment [5]; 6.45% in experiment [6].

For the compound `COc1cc([N+](=O)[O-])c2ncccc2c1OC`, the growth inhibition in experiment [1] is 5.55%; in experiment [2], -11.1%; in experiment [3], -22.1%; in experiment [4], -20.2%; in experiment [5] it was 0.45%; in experiment [6] it was 68.2%.

With `CCOC(=O)c1c(O)csc1C`, the growth inhibition in experiment [1] was -7.75%; in experiment [2], -6.35%; in experiment [3], -7.45%; in experiment [4] it was -14.2%; in experiment [5], -6.05%; in experiment [6], -8.15%.

As to `Cc1cc(=O)[nH]c(/N=C(\N)Nc2ccc(Br)c(C(F)(F)F)c2)n1`, the growth inhibition is 10.1% in experiment [1]; 2.85% in experiment [2]; -3.8% in experiment [3]; 6.55% in experiment [4]; -1.5% in experiment [5]; 2.9% in experiment [6].

Turning to `O=C(O)c1ccc(O)c(Cl)c1`, the growth inhibition is 14.2% in experiment [1]; 5.8% in experiment [2]; -7.85% in experiment [3]; -22.2% in experiment [4]; 9.25% in experiment [5]; 25.4% in experiment [6].

In the case of `Nc1nnc2nc(CC(=O)c3ccccc3)c(CC(=O)c3ccccc3)nn12`, the growth inhibition in experiment [1] was -5.4%; in experiment [2], -2.9%; in experiment [3], 3%; in experiment [4], 32.6%; in experiment [5] it was -29%; in experiment [6], 16.2%.

On to `OCCN(CCO)C(Cc1ccccc1)Cc1ccccc1`, for which the growth inhibition is -7.9% in experiment [1]; -9.95% in experiment [2]; -1.7% in experiment [3]; -11.1% in experiment [4]; 26.4% in experiment [5]; -22.9% in experiment [6].

As for `COC(=O)C1(C(=O)OC)OC(c2ccc(OC)cc2)[C@H]2C(=O)N(C)C(=O)[C@H]21` (stereo not given in full), the growth inhibition is 2.75% in experiment [1]; -6% in experiment [2]; 3.1% in experiment [3]; -8.7% in experiment [4]; 10.2% in experiment [5]; 15.3% in experiment [6].

On to `Cc1c(O)c(=O)ccn1CCN`, for which the growth inhibition in experiment [1] was 5.65%; in experiment [2], -8.35%; in experiment [3], 2.6%; in experiment [4], -34%; in experiment [5], -9.7%; in experiment [6] it was 5.8%.

Turning to `COc1nc2c(c(O)cn2C2OCC(OC(C)=O)C(OC(C)=O)C2OC(C)=O)c(=O)n1C` (stereo not given), the growth inhibition in experiment [1] was -1.65%; in experiment [2] it was -5.9%; in experiment [3] it was -25.8%; in experiment [4], -2.75%; in experiment [5], -1%; in experiment [6], 15.8%.

Regarding `CCCCCCCC(NC(C)=O)(C(=O)OCC)C(=O)OCC`, the growth inhibition was -9.25% in experiment [1]; -19.1% in experiment [2]; -4.55% in experiment [3]; -29.9% in experiment [4]; 6.75% in experiment [5]; -28.8% in experiment [6].

Consider `O=C(CN(c1ccc(S(=O)(=O)O)cc1)c1ccc(S(=O)(=O)O)cc1)Nn1cnc2ccc(S(=O)(=O)N(c3ccc(S(=O)(=O)O)cc3)c3ccc(S(=O)(=O)O)cc3)cc2c1=O`, for which the growth inhibition was 29.1% in experiment [1]; 6.15% in experiment [2]; 31.2% in experiment [3]; 19.2% in experiment [4]; 26% in experiment [5]; 34.1% in experiment [6].

Regarding `CC1=NN(C(=O)c2ccccc2O)C(=O)/C1=C/c1ccc(O)cc1`, the growth inhibition in experiment [1] was 6.3%; in experiment [2] it was -16.1%; in experiment [3] it was -15.5%; in experiment [4] it was -5.65%; in experiment [5], -11.8%; in experiment [6] it was -27.6%.

On to `CC(=O)Oc1ccc[nH]c1=O`, for which the growth inhibition in experiment [1] was 5.25%; in experiment [2] it was -22.1%; in experiment [3], 0.9%; in experiment [4], 24.6%; in experiment [5] it was 14.3%; in experiment [6], 2.4%.

In the case of `Fc1ccc(C=C2c3ccccc3-c3ccccc32)cc1`, the growth inhibition was 11.7% in experiment [1]; 4.5% in experiment [2]; 18.4% in experiment [3]; 39.2% in experiment [4]; 11.7% in experiment [5]; -3.6% in experiment [6].

These data come from PubChem BioAssay (NCI).
